Rows were chosen to be rich in hits. Some 32% of all compounds tested hit in one or more screens of this group.
CYP2C9 act: human CYP2C9 activators, primary screen, biochemical, luminescence. Cytochrome P450 2C9 (Homo sapiens), P11712. AID 1024, 2008. activation factor at 5 µM. 96,000 tested, 1.4% active. recombinant CYP2C9, luciferin-H conversion; stronger effect = higher value; factor 1 = untreated enzyme, 0 = blocked;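 active means activation factor of 2 or more for CYP2C9 at a 5 µM dose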
CYP2C9 inh: blockers of cytochrome P450 2C9 activity – biochemical, luminescence, ADME assay, primary screen; P11712; CYP2C9 Supersomes, luciferin-H conversion; inhibition, % at 5 µM; 96,000 tested, 20% active; AID 777, 2007;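 active means blocking of liver enzyme CYP2C9 beyond about 50% at 5 µM, limit read from the data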
PostGolgi yeast: phenotypic screen on post-Golgi transport, primary screen; post-Golgi transport phenotypic cell assay; 98,000 tested, 0.9% active; inhibition, % at 10 µM;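 further: yeast cells grown in 1536-well plates; yeast grown about 18 h at 30C before absorbance read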
PostGolgi ctrl: growth inhibition of yeast control strain, primary screen, counter-screen for post-Golgi transport modulator project | efflux-deficient yeast background strain, growth absorbance A615, 16 h | inhibition, % at 10 µM | 98,000 tested, 5% active | AID 738, 2007
CYP2C19 act: human CYP2C19 activators, primary screen, biochemical, luminescence; Cytochrome P450 2C19 (Homo sapiens), P33261; recombinant CYP2C19, luciferin-H EGE luminescence; stronger effect = higher value; 0 = fully inhibited enzyme, 1 = untreated enzyme; 96,000 tested, under 10 active; activation factor at 5 µM;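 active means activation factor of at least 2 at 5 µM in the primary screen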
Target sequence (P33261 whole entry, looked up): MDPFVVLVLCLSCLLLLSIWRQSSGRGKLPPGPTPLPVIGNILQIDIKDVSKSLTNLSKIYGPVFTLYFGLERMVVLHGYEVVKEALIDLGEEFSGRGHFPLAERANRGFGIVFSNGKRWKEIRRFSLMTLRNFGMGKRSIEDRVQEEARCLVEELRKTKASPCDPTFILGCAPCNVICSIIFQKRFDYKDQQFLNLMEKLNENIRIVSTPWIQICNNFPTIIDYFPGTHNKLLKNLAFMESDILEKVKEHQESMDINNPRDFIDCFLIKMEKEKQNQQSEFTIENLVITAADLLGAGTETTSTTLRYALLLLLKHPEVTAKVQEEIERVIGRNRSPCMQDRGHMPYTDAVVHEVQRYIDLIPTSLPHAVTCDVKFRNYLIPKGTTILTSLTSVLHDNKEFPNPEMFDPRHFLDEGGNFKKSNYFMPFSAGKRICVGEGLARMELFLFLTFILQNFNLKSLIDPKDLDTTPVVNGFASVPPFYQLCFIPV
CYP2C19 inhib: blockers of cytochrome P450 2C19 activity – biochemical, luminescence, ADME assay, primary screen. P33261. CYP2C19 Supersomes, luciferin-H EGE luminescence, 30 min. inhibition, % at 5 µM. 96,000 tested, 21% active. AID 778, 2007;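 active means CYP2C19 inhibition above a set limit at 5 µM in the primary screen, cut at about 50% in these data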
Hits are given with their value. Unless noted, no stated cut-off is given here; in the data, active means inhibition above about 30%; inactive means the rest.

CCn1c(SCC(N)=O)nc2ccccc2c1=O was read as CYP2C9 act inactive, CYP2C9 inh inactive, PostGolgi yeast inactive, PostGolgi ctrl inactive, CYP2C19 act inactive and CYP2C19 inhib inactive.
CCOC(=O)C1=C(c2ccccc2)NC(SC)=C(C#N)C1c1ccco1 (centres undefined) was read as CYP2C9 act inactive, CYP2C9 inh 78, PostGolgi yeast inactive, PostGolgi ctrl inactive, CYP2C19 act inactive and CYP2C19 inhib inactive.
For Cc1ccc(Cn2nnnc2CN2CCC(c3nc4ccc(Cl)cc4[nH]3)CC2)cc1 the results were CYP2C9 act inactive, CYP2C9 inh 90, PostGolgi yeast inactive, PostGolgi ctrl 74, CYP2C19 act inactive and CYP2C19 inhib 89.
For CCOC(=O)Cc1csc(NC(=O)CSc2nc(N)c3c(C)c(C)sc3n2)n1 the results were CYP2C9 act inactive, CYP2C9 inh 59, PostGolgi yeast inactive, PostGolgi ctrl inactive, CYP2C19 act inactive and CYP2C19 inhib inactive.
Screening Cc1ccc2[nH]c(=O)c(CN(CCc3ccccc3)C(=O)N3CCOCC3)cc2c1 returned CYP2C9 act inactive, CYP2C9 inh inactive, PostGolgi yeast inactive, PostGolgi ctrl inactive, CYP2C19 act inactive and CYP2C19 inhib inactive.
`CCC(=O)c1ccc(N2CCN(C(=O)Cc3ccccc3)CC2)c(F)c1` gave CYP2C9 act inactive, CYP2C9 inh 95, PostGolgi yeast inactive, PostGolgi ctrl inactive, CYP2C19 act inactive and CYP2C19 inhib 78.
Screening Cc1cc(/N=C/C=C2\N(C)c3ccccc3C2(C)C)n(CCC#N)n1 returned CYP2C9 act inactive, CYP2C9 inh inactive, PostGolgi yeast inactive, PostGolgi ctrl inactive, CYP2C19 act inactive and CYP2C19 inhib 55.
`COc1ccc(CCN2CC34C=CC(O3)C(C(=O)NCc3ccccc3)C4C2=O)cc1OC` (centres undefined) gave CYP2C9 act inactive, CYP2C9 inh inactive, PostGolgi yeast inactive, PostGolgi ctrl inactive, CYP2C19 act inactive and CYP2C19 inhib inactive.
`Cc1cc(C(=O)CN2C(=O)c3cccc(N)c3C2=O)c(C)n1Cc1cccs1` gave CYP2C9 act 2.4, CYP2C9 inh inactive, PostGolgi yeast inactive, PostGolgi ctrl inactive, CYP2C19 act inactive and CYP2C19 inhib 91.
O=C(Nc1ccc(S(=O)(=O)Nc2nccs2)cc1)C1CCCCC1 was read as CYP2C9 act inactive, CYP2C9 inh inactive, PostGolgi yeast inactive, PostGolgi ctrl inactive, CYP2C19 act inactive and CYP2C19 inhib inactive.
Screening COc1cc(C2Nc3ccccc3C(=O)N2c2ccc3c(c2)OCCO3)ccc1OCC(C)C (centres undefined) returned CYP2C9 act inactive, CYP2C9 inh 99, PostGolgi yeast inactive, PostGolgi ctrl inactive, CYP2C19 act inactive and CYP2C19 inhib 70.
`O=C(NNC(=O)c1ccccc1)C(=O)N1CCCCC1` gave CYP2C9 act inactive, CYP2C9 inh inactive, PostGolgi yeast inactive, PostGolgi ctrl inactive, CYP2C19 act inactive and CYP2C19 inhib inactive.
`CCN(CC)S(=O)(=O)c1ccc2c(c1)nc(SCc1nc3ccsc3c(=O)[nH]1)n2CC` gave CYP2C9 act inactive, CYP2C9 inh 69.1, PostGolgi yeast inactive, PostGolgi ctrl inactive, CYP2C19 act inactive and CYP2C19 inhib inactive.
Screening Cc1cc(NS(=O)(=O)c2ccc(NC(=O)NC3CCCCC3)cc2)no1 returned CYP2C9 act inactive, CYP2C9 inh inactive, PostGolgi yeast inactive, PostGolgi ctrl inactive, CYP2C19 act inactive and CYP2C19 inhib inactive.
`Cc1cccc(C)c1OCC(O)Cn1ccnc1C` (centres undefined) gave CYP2C9 act inactive, CYP2C9 inh inactive, PostGolgi yeast inactive, PostGolgi ctrl inactive, CYP2C19 act inactive and CYP2C19 inhib 53.1.
Screening COC(=O)c1cc(COc2ccc3oc(C)c(C(=O)OC(C)C)c3c2)c(C)o1 returned CYP2C9 act inactive, CYP2C9 inh 84, PostGolgi yeast inactive, PostGolgi ctrl inactive, CYP2C19 act inactive and CYP2C19 inhib 88.
Nc1n[nH]c(-c2ccccc2)c1-c1ccccc1 was read as CYP2C9 act inactive, CYP2C9 inh inactive, PostGolgi yeast inactive, PostGolgi ctrl inactive, CYP2C19 act inactive and CYP2C19 inhib inactive.
Screening C=CCNC(=O)c1ccccc1NC(=O)c1ccc(Cl)c(S(=O)(=O)Nc2cc(C)ccc2C)c1 returned CYP2C9 act inactive, CYP2C9 inh inactive, PostGolgi yeast inactive, PostGolgi ctrl inactive, CYP2C19 act inactive and CYP2C19 inhib inactive.
COc1ccccc1CC(=O)Nc1ccccc1O was read as CYP2C9 act 3.5, CYP2C9 inh inactive, PostGolgi yeast inactive, PostGolgi ctrl inactive, CYP2C19 act inactive and CYP2C19 inhib 62.
`CC(C)(C)c1cc(NC(=O)COc2ccc(Br)cc2)n(-c2ccccc2)n1` gave CYP2C9 act inactive, CYP2C9 inh inactive, PostGolgi yeast inactive, PostGolgi ctrl 36.5, CYP2C19 act inactive and CYP2C19 inhib inactive.
O=C(CN1CCOCC1)Nc1cccc(Br)c1 was read as CYP2C9 act inactive, CYP2C9 inh inactive, PostGolgi yeast inactive, PostGolgi ctrl 31, CYP2C19 act inactive and CYP2C19 inhib inactive.
Cc1[nH]c(=S)n(CC2CCCO2)c1C (centres undefined) was read as PostGolgi yeast inactive and PostGolgi ctrl inactive.
Screening Cc1c(C(=O)N2CCCCC2)sc(NC(=O)C(C)C)c1C#N returned CYP2C9 act inactive, CYP2C9 inh 67.8, PostGolgi yeast inactive, PostGolgi ctrl inactive, CYP2C19 act inactive and CYP2C19 inhib 62.3.
Screening COC(=O)c1cnn(-c2nc3c(C)cccc3s2)c1C returned CYP2C9 act inactive, CYP2C9 inh inactive, PostGolgi yeast inactive, PostGolgi ctrl inactive, CYP2C19 act inactive and CYP2C19 inhib inactive.
Cc1ccc(N2C(=O)[C@@H]3C(c4ccc(F)cc4)=NO[C@@H]3C2=O)cc1 was read as CYP2C9 act inactive, CYP2C9 inh inactive, PostGolgi yeast inactive, PostGolgi ctrl inactive, CYP2C19 act inactive and CYP2C19 inhib inactive.
Screening O=C(Nc1ccc(OC(F)F)cc1)Nc1cccc(C(F)(F)F)c1 returned CYP2C9 act inactive, CYP2C9 inh inactive, PostGolgi yeast 78.6, PostGolgi ctrl 64.0, CYP2C19 act inactive and CYP2C19 inhib inactive.
For Cc1ccc2nc(SCC(=O)c3ccc(Cl)s3)[nH]c2c1 the results were CYP2C9 act inactive, CYP2C9 inh 60, PostGolgi yeast inactive, PostGolgi ctrl inactive, CYP2C19 act inactive and CYP2C19 inhib inactive.
`COCCNc1c(-c2ccc(O)cc2)nc2ccc(Cl)cn12` gave PostGolgi yeast inactive and PostGolgi ctrl inactive.
For CN(c1ccccc1)S(=O)(=O)c1ccc(C(=O)OCC(=O)NCc2ccco2)cc1 the results were CYP2C9 act inactive, CYP2C9 inh 94, PostGolgi yeast inactive, PostGolgi ctrl inactive, CYP2C19 act inactive and CYP2C19 inhib 97.
